# Columns and labels:
# Experiment in all cases: DAPPL (digital affinity profiling via proximity ligation, sequencing); 10 mM Tris-HCl pH 7.5, 50 mM NaCl, 1 mM DTT, 4% glycerol, room temperature, 30 min; GST-TFs on glutathione beads, 16-mer random dsDNA library, 0.1% formaldehyde crosslink after washing; high values mean tight binding
# FLI1 = target: T1, FLI1 (Homo sapiens, UniProt Q01543 1-452); details: protein: recombinant; tags: N-terminal GST; dsDNA, one strand shown
# T1 sequence: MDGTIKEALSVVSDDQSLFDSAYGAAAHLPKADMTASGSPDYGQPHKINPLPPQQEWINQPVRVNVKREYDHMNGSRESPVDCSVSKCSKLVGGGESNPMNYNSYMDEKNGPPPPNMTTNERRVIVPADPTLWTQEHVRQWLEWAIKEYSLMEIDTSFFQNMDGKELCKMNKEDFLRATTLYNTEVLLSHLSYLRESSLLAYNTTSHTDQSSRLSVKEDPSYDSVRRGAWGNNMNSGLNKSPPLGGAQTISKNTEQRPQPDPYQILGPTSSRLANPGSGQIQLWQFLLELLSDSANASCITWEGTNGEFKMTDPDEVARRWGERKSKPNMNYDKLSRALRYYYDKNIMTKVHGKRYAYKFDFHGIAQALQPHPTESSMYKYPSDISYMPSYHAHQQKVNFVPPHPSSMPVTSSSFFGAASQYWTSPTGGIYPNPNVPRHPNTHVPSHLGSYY
# In short: (§1)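 Sequencing on an Illumina NextSeq500 followed washing, crosslinking with 0.1% formaldehyde, proximity ligation (BsaI/T4 ligase, 1 h, 37 °C) and PCR amplification of pools that had been incubated for 30 min at room temperature with 200 nmole of a random double-stranded 16-mer DNA library in Tris/NaCl/DTT/glycerol buffer. Each pool held DNA-barcoded human transcription factors, expressed in yeast as GST fusions and captured on glutathione beads, plus a tag-only sample. Binding signal is a hexamer's read frequency for a factor divided by its frequency in the tag-only sample.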
# ELK1 = target: T2, ELK1 (Homo sapiens, UniProt P19419 1-428); details: protein: recombinant; tags: N-terminal GST; dsDNA, one strand shown
# T2 sequence: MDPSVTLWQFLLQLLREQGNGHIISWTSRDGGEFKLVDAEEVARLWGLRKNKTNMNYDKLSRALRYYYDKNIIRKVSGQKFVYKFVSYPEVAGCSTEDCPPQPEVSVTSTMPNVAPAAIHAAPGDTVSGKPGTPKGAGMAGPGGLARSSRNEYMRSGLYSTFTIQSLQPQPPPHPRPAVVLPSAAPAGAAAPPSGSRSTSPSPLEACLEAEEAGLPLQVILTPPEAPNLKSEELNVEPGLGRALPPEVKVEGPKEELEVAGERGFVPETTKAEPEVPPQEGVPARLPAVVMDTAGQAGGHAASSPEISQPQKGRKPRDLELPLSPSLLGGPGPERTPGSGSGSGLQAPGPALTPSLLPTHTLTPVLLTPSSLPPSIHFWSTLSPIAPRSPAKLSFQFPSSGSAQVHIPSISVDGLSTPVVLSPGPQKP
# In short: as §1
# GABPA = target: T3, GABPA (Homo sapiens, UniProt Q06546 1-454); details: protein: recombinant; tags: N-terminal GST; dsDNA, one strand shown
# T3 sequence: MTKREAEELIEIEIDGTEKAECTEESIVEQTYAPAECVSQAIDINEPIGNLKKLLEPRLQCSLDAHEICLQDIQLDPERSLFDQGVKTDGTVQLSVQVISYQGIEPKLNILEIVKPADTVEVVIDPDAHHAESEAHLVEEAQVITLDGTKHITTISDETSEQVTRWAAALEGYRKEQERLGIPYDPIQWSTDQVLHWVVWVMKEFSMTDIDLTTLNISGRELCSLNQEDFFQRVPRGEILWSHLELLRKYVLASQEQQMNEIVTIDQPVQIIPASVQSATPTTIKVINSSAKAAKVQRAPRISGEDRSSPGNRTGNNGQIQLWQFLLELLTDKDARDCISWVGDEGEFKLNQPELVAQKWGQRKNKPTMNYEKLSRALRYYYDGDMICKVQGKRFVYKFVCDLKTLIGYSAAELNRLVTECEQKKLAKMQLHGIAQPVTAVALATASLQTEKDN
# In short: as §1
# ERG = target: T4, ERG (Homo sapiens, UniProt P11308 1-479); details: protein: recombinant; tags: N-terminal GST; dsDNA, one strand shown
# T4 sequence: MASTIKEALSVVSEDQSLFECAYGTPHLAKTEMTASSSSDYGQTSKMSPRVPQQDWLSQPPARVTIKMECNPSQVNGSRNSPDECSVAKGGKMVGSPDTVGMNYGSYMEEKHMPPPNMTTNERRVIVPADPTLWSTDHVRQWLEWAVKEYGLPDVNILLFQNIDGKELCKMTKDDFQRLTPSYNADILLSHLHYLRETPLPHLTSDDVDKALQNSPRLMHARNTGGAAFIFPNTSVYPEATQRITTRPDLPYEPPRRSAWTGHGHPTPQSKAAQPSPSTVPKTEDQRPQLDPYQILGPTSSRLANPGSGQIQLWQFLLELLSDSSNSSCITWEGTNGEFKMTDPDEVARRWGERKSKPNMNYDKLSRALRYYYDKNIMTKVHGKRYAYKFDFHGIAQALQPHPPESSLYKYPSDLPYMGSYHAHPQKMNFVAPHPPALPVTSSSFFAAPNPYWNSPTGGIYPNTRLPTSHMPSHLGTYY
# In short: as §1
# ELF1 = ELF1 (Homo sapiens, UniProt P32519 1-619); details: protein: recombinant; tags: N-terminal GST; dsDNA, one strand shown
# ELF1, sequence (P32519 whole entry): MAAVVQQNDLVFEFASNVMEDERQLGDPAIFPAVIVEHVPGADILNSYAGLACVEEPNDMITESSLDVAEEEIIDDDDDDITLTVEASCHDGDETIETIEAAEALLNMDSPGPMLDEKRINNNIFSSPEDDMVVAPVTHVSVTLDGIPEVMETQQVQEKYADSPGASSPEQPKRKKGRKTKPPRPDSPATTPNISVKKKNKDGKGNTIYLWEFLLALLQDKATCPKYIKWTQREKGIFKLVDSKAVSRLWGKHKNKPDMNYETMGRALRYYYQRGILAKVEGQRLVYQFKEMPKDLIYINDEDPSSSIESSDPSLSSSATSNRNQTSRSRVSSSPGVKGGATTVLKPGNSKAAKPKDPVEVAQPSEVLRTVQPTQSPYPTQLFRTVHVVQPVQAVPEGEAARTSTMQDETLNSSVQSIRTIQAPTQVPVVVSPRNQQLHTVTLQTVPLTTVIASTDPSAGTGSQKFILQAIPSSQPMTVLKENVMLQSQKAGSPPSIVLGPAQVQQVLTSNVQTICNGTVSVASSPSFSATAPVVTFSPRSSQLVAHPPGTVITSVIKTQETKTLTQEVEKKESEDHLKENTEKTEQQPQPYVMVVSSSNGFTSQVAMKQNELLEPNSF
# In short: as §1
# EHF = target: T5, EHF (Homo sapiens, UniProt Q9NZC4 1-300); details: protein: recombinant; tags: N-terminal GST; dsDNA, one strand shown
# T5 sequence: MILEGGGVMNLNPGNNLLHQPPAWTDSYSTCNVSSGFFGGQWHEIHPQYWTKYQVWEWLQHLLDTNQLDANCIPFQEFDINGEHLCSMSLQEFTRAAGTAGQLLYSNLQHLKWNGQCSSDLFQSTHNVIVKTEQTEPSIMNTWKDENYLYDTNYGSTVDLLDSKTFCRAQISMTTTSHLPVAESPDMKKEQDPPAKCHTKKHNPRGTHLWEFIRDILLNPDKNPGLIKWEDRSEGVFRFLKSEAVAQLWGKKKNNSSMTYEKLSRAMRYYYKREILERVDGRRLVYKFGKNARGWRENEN
# In short: as §1
# SPI1 = SPI1 (Homo sapiens, UniProt P17947 1-270); details: protein: recombinant; tags: N-terminal GST; dsDNA, one strand shown
# In short: as §1
# SPIB = SPIB (Homo sapiens, UniProt Q01892 1-262); details: protein: recombinant; tags: N-terminal GST; dsDNA, one strand shown
# SPIB, sequence (Q01892 whole entry): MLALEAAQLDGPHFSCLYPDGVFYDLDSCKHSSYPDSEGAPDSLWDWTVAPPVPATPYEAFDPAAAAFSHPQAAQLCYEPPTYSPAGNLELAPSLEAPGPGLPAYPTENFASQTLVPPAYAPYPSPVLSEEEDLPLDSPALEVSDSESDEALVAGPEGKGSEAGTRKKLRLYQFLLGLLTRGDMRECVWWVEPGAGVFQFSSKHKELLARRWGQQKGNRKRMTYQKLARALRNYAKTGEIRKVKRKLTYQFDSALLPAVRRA
# In short: as §1
# ELK3 = target: T6, ELK3 (Homo sapiens, UniProt P41970 1-407); details: protein: recombinant; tags: N-terminal GST; dsDNA, one strand shown
# T6 sequence: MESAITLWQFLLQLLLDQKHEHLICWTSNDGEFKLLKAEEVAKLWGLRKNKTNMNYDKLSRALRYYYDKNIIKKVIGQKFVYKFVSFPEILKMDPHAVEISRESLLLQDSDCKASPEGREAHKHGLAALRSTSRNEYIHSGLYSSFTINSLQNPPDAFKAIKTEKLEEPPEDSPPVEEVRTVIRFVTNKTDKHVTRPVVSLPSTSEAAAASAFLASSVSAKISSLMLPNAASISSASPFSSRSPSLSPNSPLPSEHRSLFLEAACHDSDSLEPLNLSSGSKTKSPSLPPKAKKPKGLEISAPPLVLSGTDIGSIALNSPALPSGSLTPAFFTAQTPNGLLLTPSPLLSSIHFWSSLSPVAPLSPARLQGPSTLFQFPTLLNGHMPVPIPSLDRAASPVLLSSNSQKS
# In short: as §1
# FEV = target: T7, FEV (Homo sapiens, UniProt Q99581 1-238); details: protein: recombinant; tags: N-terminal GST; dsDNA, one strand shown
# T7 sequence: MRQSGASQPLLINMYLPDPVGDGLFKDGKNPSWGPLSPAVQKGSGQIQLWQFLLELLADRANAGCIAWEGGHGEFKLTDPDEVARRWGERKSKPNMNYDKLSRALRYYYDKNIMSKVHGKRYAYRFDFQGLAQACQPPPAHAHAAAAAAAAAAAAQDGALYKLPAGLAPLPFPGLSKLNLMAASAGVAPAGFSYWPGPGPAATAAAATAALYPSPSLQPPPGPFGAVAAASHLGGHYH
# In short: as §1
# ETV5 = ETV5 (Homo sapiens, UniProt P41161 1-510); details: protein: recombinant; tags: N-terminal GST; dsDNA, one strand shown
# ETV5, sequence (P41161 whole entry): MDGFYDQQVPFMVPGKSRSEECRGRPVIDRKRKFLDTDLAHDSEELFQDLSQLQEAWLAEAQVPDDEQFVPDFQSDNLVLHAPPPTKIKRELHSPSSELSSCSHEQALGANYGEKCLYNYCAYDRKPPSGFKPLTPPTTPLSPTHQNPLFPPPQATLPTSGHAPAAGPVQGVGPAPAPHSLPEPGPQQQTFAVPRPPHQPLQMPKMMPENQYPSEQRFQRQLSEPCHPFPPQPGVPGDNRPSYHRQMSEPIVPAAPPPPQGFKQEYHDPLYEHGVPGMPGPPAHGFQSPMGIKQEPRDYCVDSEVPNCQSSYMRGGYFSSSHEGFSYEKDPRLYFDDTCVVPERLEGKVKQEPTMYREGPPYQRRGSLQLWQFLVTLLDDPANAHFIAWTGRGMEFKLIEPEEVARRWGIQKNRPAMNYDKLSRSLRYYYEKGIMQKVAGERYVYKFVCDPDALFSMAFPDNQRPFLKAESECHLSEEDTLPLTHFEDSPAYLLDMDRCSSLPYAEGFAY
# In short: as §1
# HSF1 = HSF1 (Homo sapiens, UniProt Q00613 1-529); details: protein: recombinant; tags: N-terminal GST; chain copies: 3; dsDNA, one strand shown
# HSF1, sequence (Q00613 whole entry): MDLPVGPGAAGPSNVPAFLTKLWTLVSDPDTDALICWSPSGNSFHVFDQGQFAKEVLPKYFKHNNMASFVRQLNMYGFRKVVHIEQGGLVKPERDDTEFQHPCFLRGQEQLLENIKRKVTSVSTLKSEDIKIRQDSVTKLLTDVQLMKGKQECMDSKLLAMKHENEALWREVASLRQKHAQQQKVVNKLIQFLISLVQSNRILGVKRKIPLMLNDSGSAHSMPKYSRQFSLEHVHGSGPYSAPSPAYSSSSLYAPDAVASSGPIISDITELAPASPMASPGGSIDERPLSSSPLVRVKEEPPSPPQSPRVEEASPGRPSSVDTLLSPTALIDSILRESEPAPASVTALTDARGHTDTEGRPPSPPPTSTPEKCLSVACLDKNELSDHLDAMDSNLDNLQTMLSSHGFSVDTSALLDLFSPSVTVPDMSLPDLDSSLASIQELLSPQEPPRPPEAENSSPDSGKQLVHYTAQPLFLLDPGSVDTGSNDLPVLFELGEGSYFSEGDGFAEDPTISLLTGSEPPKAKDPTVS
# In short: as §1
# SPIC = target: T8, SPIC (Homo sapiens, UniProt Q8N5J4 1-248); details: protein: recombinant; tags: N-terminal GST; dsDNA, one strand shown
# T8 sequence: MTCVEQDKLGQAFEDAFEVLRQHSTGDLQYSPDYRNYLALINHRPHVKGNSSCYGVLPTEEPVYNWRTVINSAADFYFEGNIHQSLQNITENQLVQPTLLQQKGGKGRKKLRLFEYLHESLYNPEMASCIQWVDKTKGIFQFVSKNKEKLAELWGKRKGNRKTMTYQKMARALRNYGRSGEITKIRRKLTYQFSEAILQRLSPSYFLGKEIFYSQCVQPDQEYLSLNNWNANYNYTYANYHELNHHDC
# In short: as §1
# ELF4 = ELF4 (Homo sapiens, UniProt Q99607 1-663); details: protein: recombinant; tags: N-terminal GST; dsDNA, one strand shown
# ELF4, sequence (Q99607 whole entry): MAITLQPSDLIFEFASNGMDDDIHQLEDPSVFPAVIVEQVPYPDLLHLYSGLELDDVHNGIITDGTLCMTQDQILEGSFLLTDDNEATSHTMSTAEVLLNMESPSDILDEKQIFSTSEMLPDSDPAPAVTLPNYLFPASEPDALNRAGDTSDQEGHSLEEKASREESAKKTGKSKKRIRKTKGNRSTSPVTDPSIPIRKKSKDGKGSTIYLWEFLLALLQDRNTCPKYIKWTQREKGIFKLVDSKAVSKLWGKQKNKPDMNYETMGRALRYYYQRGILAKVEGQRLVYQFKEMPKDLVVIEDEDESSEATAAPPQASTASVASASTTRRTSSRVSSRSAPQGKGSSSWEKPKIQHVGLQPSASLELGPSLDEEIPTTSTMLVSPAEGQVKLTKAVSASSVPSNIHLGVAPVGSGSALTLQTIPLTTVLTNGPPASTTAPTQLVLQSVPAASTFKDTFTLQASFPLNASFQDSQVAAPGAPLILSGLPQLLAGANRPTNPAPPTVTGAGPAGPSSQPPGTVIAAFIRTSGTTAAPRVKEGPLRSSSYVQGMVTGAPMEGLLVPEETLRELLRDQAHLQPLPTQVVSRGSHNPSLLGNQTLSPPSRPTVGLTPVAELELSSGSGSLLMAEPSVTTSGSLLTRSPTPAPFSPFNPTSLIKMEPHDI
# In short: as §1
# ELK4 = target: T9, ELK4 (Homo sapiens, UniProt P28324-2 1-405); details: protein: recombinant; tags: N-terminal GST; dsDNA, one strand shown
# T9 sequence: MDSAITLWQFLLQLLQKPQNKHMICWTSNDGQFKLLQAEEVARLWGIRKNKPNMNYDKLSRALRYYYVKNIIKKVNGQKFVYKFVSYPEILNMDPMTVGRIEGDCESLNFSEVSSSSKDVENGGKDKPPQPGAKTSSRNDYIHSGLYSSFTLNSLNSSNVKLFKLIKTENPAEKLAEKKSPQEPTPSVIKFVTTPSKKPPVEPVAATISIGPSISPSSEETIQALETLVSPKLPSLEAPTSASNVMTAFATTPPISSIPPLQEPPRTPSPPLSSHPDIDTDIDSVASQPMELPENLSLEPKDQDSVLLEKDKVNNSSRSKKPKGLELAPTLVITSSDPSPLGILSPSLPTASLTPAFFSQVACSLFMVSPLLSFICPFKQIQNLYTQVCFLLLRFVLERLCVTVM
# In short: as §1
# ETV2 = target: T10, ETV2 (Homo sapiens, UniProt O00321 1-342); details: protein: recombinant; tags: N-terminal GST; dsDNA, one strand shown
# T10 sequence: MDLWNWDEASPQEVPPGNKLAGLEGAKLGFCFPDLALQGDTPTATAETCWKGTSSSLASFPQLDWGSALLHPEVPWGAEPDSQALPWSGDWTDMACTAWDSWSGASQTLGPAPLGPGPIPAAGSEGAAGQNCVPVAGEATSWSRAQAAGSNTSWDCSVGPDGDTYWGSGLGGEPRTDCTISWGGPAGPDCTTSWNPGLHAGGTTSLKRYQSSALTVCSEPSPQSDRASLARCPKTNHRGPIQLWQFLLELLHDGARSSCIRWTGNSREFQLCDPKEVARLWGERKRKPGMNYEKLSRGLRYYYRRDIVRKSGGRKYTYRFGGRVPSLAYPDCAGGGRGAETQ
# In short: as §1
# ELF3 = target: T11, ELF3 (Homo sapiens, UniProt P78545 1-371); details: protein: recombinant; tags: N-terminal GST; dsDNA, one strand shown
# T11 sequence: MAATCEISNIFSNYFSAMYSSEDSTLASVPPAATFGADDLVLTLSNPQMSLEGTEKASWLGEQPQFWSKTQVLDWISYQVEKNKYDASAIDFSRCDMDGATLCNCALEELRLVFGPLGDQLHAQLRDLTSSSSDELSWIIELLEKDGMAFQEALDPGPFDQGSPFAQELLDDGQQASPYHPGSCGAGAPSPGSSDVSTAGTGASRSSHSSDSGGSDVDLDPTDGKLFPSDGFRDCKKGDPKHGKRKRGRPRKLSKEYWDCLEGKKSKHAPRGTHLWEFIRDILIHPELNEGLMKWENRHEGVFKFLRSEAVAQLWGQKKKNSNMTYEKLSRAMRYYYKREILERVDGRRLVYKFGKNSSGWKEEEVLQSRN
# In short: as §1
# CRX = CRX (Homo sapiens, UniProt O43186 1-299); details: protein: recombinant; tags: N-terminal GST; dsDNA, one strand shown
# CRX, sequence (O43186 whole entry): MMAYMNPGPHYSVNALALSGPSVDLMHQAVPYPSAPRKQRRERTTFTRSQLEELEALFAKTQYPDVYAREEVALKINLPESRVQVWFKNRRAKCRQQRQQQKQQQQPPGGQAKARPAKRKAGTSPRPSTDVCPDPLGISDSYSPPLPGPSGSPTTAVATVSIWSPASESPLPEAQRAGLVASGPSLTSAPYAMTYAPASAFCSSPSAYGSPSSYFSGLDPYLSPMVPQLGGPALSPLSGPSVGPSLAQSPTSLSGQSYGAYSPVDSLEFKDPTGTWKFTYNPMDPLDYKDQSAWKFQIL
# In short: as §1
# ETV1 = ETV1 (Homo sapiens, UniProt P50549 1-477); details: protein: recombinant; tags: N-terminal GST; dsDNA, one strand shown
# ETV1, sequence (P50549 whole entry): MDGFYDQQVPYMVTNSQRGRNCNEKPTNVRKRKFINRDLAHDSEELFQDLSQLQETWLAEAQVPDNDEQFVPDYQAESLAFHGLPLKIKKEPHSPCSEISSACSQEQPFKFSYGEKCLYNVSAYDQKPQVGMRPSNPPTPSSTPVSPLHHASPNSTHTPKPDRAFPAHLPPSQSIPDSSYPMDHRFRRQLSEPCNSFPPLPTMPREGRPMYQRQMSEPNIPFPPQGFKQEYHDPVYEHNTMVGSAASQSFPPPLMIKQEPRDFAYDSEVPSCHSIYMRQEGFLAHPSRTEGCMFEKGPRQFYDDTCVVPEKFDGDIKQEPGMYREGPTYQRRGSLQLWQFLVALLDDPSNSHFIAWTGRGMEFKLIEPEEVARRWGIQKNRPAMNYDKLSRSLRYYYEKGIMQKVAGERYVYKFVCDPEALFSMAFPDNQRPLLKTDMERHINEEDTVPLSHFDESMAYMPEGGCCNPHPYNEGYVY
# In short: as §1
sequence,measurement,setting,value
TATGTA,binding signal,FLI1,"1.32 fold enrichment (6-mer frequency, TF over GST control)"
same,binding signal,ELK1,"1.25 fold enrichment (6-mer frequency, TF over GST control)"
same,binding signal,GABPA,"1.29 fold enrichment (6-mer frequency, TF over GST control)"
same,binding signal,ERG,"1.2 fold enrichment (6-mer frequency, TF over GST control)"
same,binding signal,ELF1,"1.29 fold enrichment (6-mer frequency, TF over GST control)"
same,binding signal,EHF,"1.23 fold enrichment (6-mer frequency, TF over GST control)"
same,binding signal,SPI1,"1.3 fold enrichment (6-mer frequency, TF over GST control)"
same,binding signal,SPIB,"1.31 fold enrichment (6-mer frequency, TF over GST control)"
same,binding signal,ELK3,"1.17 fold enrichment (6-mer frequency, TF over GST control)"
same,binding signal,FEV,"1.28 fold enrichment (6-mer frequency, TF over GST control)"
same,binding signal,ETV5,"1.25 fold enrichment (6-mer frequency, TF over GST control)"
same,binding signal,HSF1,"1.28 fold enrichment (6-mer frequency, TF over GST control)"
same,binding signal,SPIC,"1.26 fold enrichment (6-mer frequency, TF over GST control)"
same,binding signal,ELF4,"1.38 fold enrichment (6-mer frequency, TF over GST control)"
same,binding signal,ELK4,"1.39 fold enrichment (6-mer frequency, TF over GST control)"
same,binding signal,ETV2,"1.23 fold enrichment (6-mer frequency, TF over GST control)"
same,binding signal,ELF3,"1.52 fold enrichment (6-mer frequency, TF over GST control)"
same,binding signal,CRX,"1.51 fold enrichment (6-mer frequency, TF over GST control)"
same,binding signal,ETV1,"1.3 fold enrichment (6-mer frequency, TF over GST control)"

# — article PMC7862700, “An all-to-all approach to the identification of sequence-specific readers for epigenetic DNA modifications on cytosine”
